The panel holds about 79,000 compounds, 15% with a hit somewhere; the sample as a whole holds those more often. Calls of active or inactive are those of the source. No stated cut-off is given here; in the data, active means growth inhibition above about 70%; inactive means the rest.
What was measured:
[1] = NCI Yeast Anticancer Drug Screen. Data for the rad50 strain (AID 155);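 further: 0% = growth of vehicle-only cultures of the same strain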; conditions: S. cerevisiae rad50 strain growth inhibition; at 50.0 µM; hits give high values
Summary of the method: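 A DNA repair-deficient yeast mutant serves as the test organism; compound-induced growth inhibition is calculated against vehicle-treated cells.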

[2] = NCI Yeast Anticancer Drug Screen. Data for the mec2-1 strain (AID 157); conditions: S. cerevisiae mec2-1 strain, at 50.0 µM, hits give high values
Summary of the method: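 Yeast mec2-1 mutant treated with compound. Readout: growth inhibition vs vehicle controls.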

[3] = NCI Yeast Anticancer Drug Screen. Data for the sgs1 mgt1 strain (AID 161);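 further: 0% = growth of cultures given vehicle only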; conditions: S. cerevisiae sgs1 mgt1 strain, at 50.0 µM, hits give high values
Summary of the method: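 Mutant yeast exposed to compound; growth scored against vehicle-only wells.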

[4] = NCI Yeast Anticancer Drug Screen. Data for the cln2 rad14 strain (AID 165);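 further: 0% = growth equal to vehicle treated cultures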; conditions: S. cerevisiae cln2 rad14 strain, at 50.0 µM, hits give high values
Summary of the method: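 cln2 rad14 yeast strain; compound exposure; growth inhibition read vs vehicle controls.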

[5] = NCI Yeast Anticancer Drug Screen. Data for the bub3 strain (AID 167); conditions: S. cerevisiae bub3 mutant strain, at 50.0 µM, hits give high values
Summary of the method: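 Inhibition values come from growth of compound-treated mutant yeast normalised to vehicle-treated controls.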

[6] = NCI Yeast Anticancer Drug Screen. Data for the mlh1 rad18 strain (AID 175); conditions: S. cerevisiae mlh1 rad18 strain growth inhibition; at 50.0 µM; hits give high values
Summary of the method: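 Yeast w/ defined DNA-repair lesions; compound exposure; growth vs vehicle controls → % inhibition.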

Measured: growth inhibition

COc1cc2c(c([N+](=O)[O-])c1)NC(=O)C(c1ccccc1)S2 (configuration not stated)
inactive: [1] -15.9% | [2] -12.3% | [3] -3.45% | [4] 23.1% | [5] 15.9% | [6] -3.95%

O=C1NC(CCl)(CCl)CO1
inactive: [1] 4.15% | [2] 8.85% | [3] -1.7% | [4] 5.45% | [5] -2.05% | [6] 10.1%

IC1CCC2OC1CCC2I (configuration not stated)
inactive: [1] 2.8% | [2] 1.75% | [3] -3.85% | [4] -8.35% | [5] -5.05% | [6] 11.8%

N#Cc1nc(/C=C/c2nc(C#N)c(N)o2)oc1N
inactive: [1] -34.5% | [2] -28.7% | [3] -5.25% | [4] 9.25% | [5] 8.4% | [6] -0.95%

[O-]/[N+]1=[N+](\[O-])c2ccccc2CCCc2ccccc21
inactive: [1] -7.35% | [2] -7.3% | [3] -2.6% | [4] -34.1% | [5] -12.8% | [6] -7.1%

NC(N)=NC(N)=Nc1ccc(-c2ccc(N=C(N)N=C(N)N)cc2)cc1
inactive: [1] 0.85% | [2] -0.3% | [3] -0.7% | [4] 6.15% | [5] 7.9% | [6] 13.6%

CC(C)COC(=O)C(=O)OCC(C)C
inactive: [1] 14.9% | [2] 23.1% | [3] -6.45% | [4] 34% | [5] -5.05% | [6] -14.7%

Cc1cccc(NC(=O)COc2ccc(Cl)cc2C)c1
inactive: [1] 8.35% | [2] 4.4% | [3] 9.55% | [4] 39.5% | [5] 0.4% | [6] -0.2%

CCOC(=O)/C(=C\c1ccccc1)c1nc2ccccc2[nH]1
inactive: [1] -1.2% | [2] -13.2% | [3] -15.4% | [4] -15.5% | [5] -14.7% | [6] -13.6%

CN(C)c1nnnn1-c1ccccc1
inactive: [1] 5.15% | [2] 5.05% | [3] 12.3% | [4] -21.9% | [5] 9.5% | [6] 0.45%

O=C(Nc1cc([N+](=O)[O-])cc2c1[nH]c(=O)c1ccccc12)C(F)(F)F
inactive: [1] 26.2% | [2] -2.8% | [3] 10.8% | [4] -41.2% | [5] -7.4% | [6] -0.25%

CS/C(c1ccccc1)=[N+](/C)[O-]
inactive: [1] 42.6% | [2] 16.5% | [3] 17.3% | [4] -1% | [5] 24.6% | [6] 25.6%

COC(=O)C1CCC(=O)N1CN(C(C)=O)c1cc(OC)ccc1OC (configuration not stated)
inactive: [1] 14.9% | [2] -0.05% | [3] 2.85% | [4] 6.45% | [5] -5.15% | [6] -50.1%

COc1ccc2c(c1)CC1(CC2)CCN(CCCN(C)C)CC1
inactive: [1] -32.3% | [2] -7.85% | [3] -22.2% | [4] 10.6% | [5] -9.7% | [6] -42.3%

CS(=O)(=O)OCC(O)C(O)C(OS(C)(=O)=O)C(O)COS(C)(=O)=O (configuration not stated)
inactive: [1] 7.1% | [2] 1.75% | [3] -7.75% | [4] 21.3% | [5] -8.55% | [6] 7.35%

COc1cc(-c2c3c(cc4c2OCO4)CC(O)C(C(=O)O)C3)cc(OC)c1OC (configuration not stated)
inactive: [1] 40.9% | [2] -2.6% | [3] 0.4% | [4] 15.1% | [5] 1.75% | [6] 5.6%

CCSC1OC(C(O)CO)C(O)C1NC(=O)C(F)(F)F (configuration not stated)
inactive: [1] 5.65% | [2] 6.05% | [3] 1.5% | [4] 1.1% | [5] 32% | [6] 12.8%

COC1(OC)C=NNc2nccn21
inactive: [1] 2.05% | [2] -2.5% | [3] 3.3% | [4] 19.6% | [5] -5.9% | [6] -5.3%

Cc1ccc2c(c1)C(C)(C)C(C)C2(C)C (configuration not stated)
inactive: [1] -3.05% | [2] -8.2% | [3] -13.8% | [4] -19.9% | [5] 9.25% | [6] 21.3%

CCOC(=O)Cn1c(C)nc2nn(Cc3ccccc3)cc2c1=O
inactive: [1] -49.7% | [2] -56.1% | [3] -36.2% | [4] -1.35% | [5] -32.9% | [6] -30.8%

CC(=O)OCC(=O)c1cc(C)n(C)c(=O)c1CN1C(=O)c2ccccc2C1=O
inactive: [1] -10.7% | [2] 9.05% | [3] 2.2% | [4] -36.3% | [5] 10.6% | [6] -12.7%

CCC[N+](C)(C)C
inactive: [1] 5.65% | [2] -28.2% | [3] -1.15% | [4] 6.4% | [5] 1.6% | [6] -5.45%

O=C(OC(CN1CCCCC1)CN1CCCc2ccccc21)C(O)C(O)C(O)(CO)C(=O)OC(CN1CCCCC1)CN1CCCc2ccccc21 (configuration not stated)
inactive: [1] 15.4% | [2] 7.05% | [3] 43.8% | [4] 1.8% | [5] 7.95% | [6] 41.1%

CCCCCCCNC1=C(O)c2ccccc2C(=O)C1=O
inactive: [1] -11.4% | [2] 15.8% | [3] 2.2% | [4] -44.2% | [5] 12.3% | [6] 6.2%

CCOc1cc[n+]([O-])cc1C
inactive: [1] -15.7% | [2] -9.6% | [3] 1.45% | [4] -8.2% | [5] -3.75% | [6] 13.1%

c1ccc2c(C3CO3)c3ccc4ccccc4c3cc2c1 (configuration not stated)
active: [1] 99% | [2] 99.5% | [3] 99.5% | [4] 98.8% | [5] 99.2% | [6] 99.2%

COC1=C(OC)C(=O)C(COC2CCCCO2)=CC1=O (configuration not stated)
inactive: [1] -4.9% | [2] -1.45% | [3] 8.75% | [5] 10.6% | [6] -6.65%
active: [4] 87.5%

N#C/C(=C(\O)C(=O)O)c1ccc(-c2cccc3ccccc23)cc1
inactive: [1] 29.6% | [2] 0.6% | [3] -17.9% | [4] 1.9% | [5] 16.7% | [6] 26.9%

CN(C)Cc1[nH]c2ccccc2c1C(=O)c1ccccc1
inactive: [1] -4.55% | [2] -8.85% | [3] -12.2% | [4] -18.7% | [5] -25.5% | [6] -25.6%

O=C(/C=C/c1cc2ccccc2o1)N1CCN(c2ccccn2)CC1
inactive: [1] 28.6% | [2] 27.6% | [3] 39.2% | [4] 11.3% | [5] 17.9% | [6] 15.8%

Cc1nn(C)c(=O)c(N)c1-c1cc(-c2ccc(Cl)cc2)n[nH]1
inactive: [1] 13.9% | [2] 4.45% | [3] 19.9% | [4] 20.1% | [5] 18.1% | [6] 13.9%

CCCCCCCCCCCCNC(=O)c1ccccc1O
inactive: [1] 13.2% | [2] 23.6% | [3] 17.9% | [4] 20.8% | [5] 10.6% | [6] 35.8%

Cc1cccc(Cc2ccccc2C(=O)c2ccccc2)c1C
inactive: [1] 5.75% | [2] -6.75% | [3] -5.5% | [4] -19.2% | [5] 7.4% | [6] -17.1%

Cc1nc(CC#N)n[nH]1
inactive: [1] 24.5% | [2] 18% | [3] 17.1% | [4] 11.3% | [5] 24.8% | [6] 19.7%

CCn1c(=NC(=O)c2ccccc2O)sc2ccccc21
inactive: [1] 16.5% | [2] 4% | [3] 2.15% | [4] 17.9% | [5] -5.7% | [6] -3.05%

CCCCCCC(C(=O)OCC)(C(=O)OCC)c1ccccc1
inactive: [1] -10.8% | [2] -16.1% | [3] 1.15% | [4] -31.1% | [5] 37.9% | [6] -6.2%

CCS(=O)c1ncc2cnccn12 (configuration not stated)
inactive: [1] 2.35% | [2] 1.3% | [3] 15.4% | [4] -17.8% | [5] 8.3% | [6] -18.8%

COc1cccc2c1C(=O)c1c(C)c(C)c(C)c(C)c1-2
inactive: [1] 3.3% | [2] 6% | [3] 3.05% | [4] -1.7% | [5] 14.6% | [6] -10.1%

CCCCNC(=S)SSSSC(=S)NCCCC
inactive: [1] -8.45% | [2] -14% | [3] -6.05% | [4] -53.5% | [5] 8.7% | [6] -7.55%

O=[N+]([O-])c1cccc(N=C(c2ccccc2)N(O)c2ccccc2)c1
inactive: [1] 1.8% | [2] -19.2% | [3] 0.85% | [4] 31.9% | [5] 10.9% | [6] 15.8%

Cc1cn(CCCCCCCCCCCCOc2c3occc3cc3ccc(=O)oc23)c(=O)[nH]c1=O
inactive: [1] 20.1% | [2] 4.6% | [3] -3.5% | [4] 23.2% | [5] -2.35% | [6] 19.6%

CC(C)CC(CCl)Cc1nc2ccccc2[nH]1 (configuration not stated)
inactive: [1] 13.1% | [2] 4.05% | [3] 39.8% | [4] 14.9% | [5] 33.6% | [6] 27.5%

From PubChem BioAssay (NCI)
